The list is not random: actives were taken first. Their share in the collection is about 32%.
CYP2C9 activ: human CYP2C9 activators, primary screen, biochemical, luminescence; recombinant CYP2C9, luciferin-H conversion; active compounds read high; factor 1 = untreated enzyme, 0 = blocked; Cytochrome P450 2C9 (Homo sapiens), P11712; AID 1024, 2008; 96,000 compounds, 1.4% hits; activation factor at 5 µM;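 active = activation factor of 2 or more for CYP2C9 at a 5 µM dose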
Target sequence (P11712 whole entry, looked up): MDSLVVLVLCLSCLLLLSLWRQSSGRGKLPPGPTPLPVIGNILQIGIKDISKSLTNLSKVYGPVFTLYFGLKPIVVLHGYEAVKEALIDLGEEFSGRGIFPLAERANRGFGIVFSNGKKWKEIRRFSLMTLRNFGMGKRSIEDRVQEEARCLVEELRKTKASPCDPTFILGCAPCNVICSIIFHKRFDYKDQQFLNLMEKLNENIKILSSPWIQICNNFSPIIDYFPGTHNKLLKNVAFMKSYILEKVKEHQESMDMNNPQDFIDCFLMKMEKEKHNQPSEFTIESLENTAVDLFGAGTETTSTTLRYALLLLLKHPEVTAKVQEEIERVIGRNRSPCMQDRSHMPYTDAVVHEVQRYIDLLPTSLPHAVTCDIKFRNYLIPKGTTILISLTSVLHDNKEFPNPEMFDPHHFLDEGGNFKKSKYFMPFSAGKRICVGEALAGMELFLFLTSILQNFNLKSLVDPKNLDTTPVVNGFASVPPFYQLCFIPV
CYP2C19 inhib: blockers of cytochrome P450 2C19 activity – biochemical, luminescence, ADME assay, primary screen; CYP2C19 Supersomes, luciferin-H EGE luminescence, 30 min; inhibition, % at 5 µM; 96,000 compounds, 21% hits; AID 778, 2007;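 active = CYP2C19 inhibition above a set limit at 5 µM in the primary screen, cut at about 50% in these data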
PostGolgi ctrl: growth inhibition of yeast control strain, primary screen, counter-screen for post-Golgi transport modulator project; efflux-deficient yeast background strain, growth absorbance A615, 16 h; 98,000 compounds, 5% hits; inhibition, % at 10 µM
CYP2C19 act: human CYP2C19 activators, primary screen, biochemical, luminescence; Cytochrome P450 2C19 (Homo sapiens), P33261; recombinant CYP2C19, luciferin-H EGE luminescence; active compounds read high; 0 = fully inhibited enzyme, 1 = untreated enzyme; activation factor at 5 µM; 96,000 tested, under 10 active; AID 1025, 2008;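 active = activation factor of at least 2 at 5 µM in the primary screen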
PostGolgi yeast: phenotypic screen on post-Golgi transport, primary screen; post-Golgi transport phenotypic cell assay; inhibition, % at 10 µM; 98,000 compounds, 0.9% hits; AID 739, 2007;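 also: yeast cells grown in 1536-well plates; yeast grown about 18 h at 30C before absorbance read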
CYP2C9 inhib: blockers of cytochrome P450 2C9 activity – biochemical, luminescence, ADME assay, primary screen; P11712; CYP2C9 Supersomes, luciferin-H conversion; inhibition, % at 5 µM; 96,000 compounds, 20% hits; AID 777, 2007;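 active = blocking of liver enzyme CYP2C9 beyond about 50% at 5 µM, limit read from the data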
Of the large screens only hits and unclear results are named; the others gave an inactive call. Rule as the data show it, unless noted: active = inhibition above about 30%; inactive = the rest.

Clc1ccc(-c2nnc3sc(-c4ccccn4)nn23)cc1	none
OC12CCCCC1C(c1ccc3c(c1)OCO3)N(Cc1cccc(F)c1)CC2 (stereo unspecified)	CYP2C19 inhib 79, CYP2C9 inhib 79
CC(=O)c1ccc(NC(=O)CSc2nnc(-c3ccoc3C)n2Cc2ccccc2)cc1	none
CCn1c(SCC(=O)N2CCCCC2C)nnc1-c1ccc(S(=O)(=O)N2CCN(C)CC2)cc1 (stereo unspecified)	none
Cc1nc(CC(=O)c2c(C)cc(O)cc2O)cs1	none
Cc1ccc2cc3cc(C(=O)N(CC(=O)NC4CCCC4)c4cccc(C)c4C)sc3nc2c1	CYP2C9 inhib 94
CS(=O)(=O)N(CCC(=O)O)Cc1ccccc1	none
COc1ccc(C(=O)c2oc3ccccc3c2NC(C)=O)cc1	none
c1ccc2c(c1)oc1c(Nc3ccc(CN4CCOCC4)cc3)ncnc12	CYP2C19 inhib 59.8, PostGolgi yeast 55.7
Cc1cc(=O)oc2cc(OCC#N)ccc12	none
Cc1cccc(CCNC(=O)C2CCCN(S(=O)(=O)c3cnc[nH]3)C2)c1 (stereo unspecified)	CYP2C19 inhib 92.5, CYP2C9 inhib 77.2
Cn1cccc1-c1nc2ccc(NC(=O)c3ccccc3)cc2[nH]1	CYP2C19 inhib 78, CYP2C9 inhib 68
COc1ccc(C)cc1NC(=O)CSc1nnc(CC(=O)Nc2ccccc2C)n1C	CYP2C19 inhib 66.1
COc1ccc(C(C)NC(=O)c2ccccc2)cc1 (stereo unspecified)	CYP2C19 inhib 75
CCN(CC)CCCN1C(=O)C(O)=C(C(C)=O)C1c1cccc(OC)c1 (stereo unspecified)	none
CCOCCc1nnc(NC(=O)c2ccc(OC)c(OC)c2)s1	none
N#Cc1c(-c2ccccc2)ccn(Cc2cccc(Cl)c2)c1=O	CYP2C19 inhib 77.4, CYP2C9 inhib 51.4
COc1cccc(C2N(c3ccccn3)C(=O)C3CCCN32)c1OC (stereo unspecified)	none
CCOC(=O)C1CN(S(=O)(=O)c2ccc(OC)cc2)c2cc(S(=O)(=O)CC)ccc2O1 (stereo unspecified)	CYP2C19 inhib 50, CYP2C9 inhib 58
O=C(Nc1cccc(-c2cn3ccccc3n2)c1)c1cccc(Cl)c1	CYP2C9 inhib 84.3
COc1ccc(NC(=O)CN2CCCC(C)C2)c([N+](=O)[O-])c1 (stereo unspecified)	none
Cn1c(SCc2ccccc2F)nnc1-c1cnccn1	CYP2C19 inhib 62
Oc1ccc(C2N=C(c3ccccc3)NC(c3ccccc3)=N2)cc1	none
CCOC(=O)c1c(C)[nH]c(C(=O)OCC(=O)NC(C)C)c1C	none
CC1Cc2ccccc2N1C(=O)CSc1nnc(CSc2ncccn2)n1C (stereo unspecified)	none
Cc1ccc(NC(=O)CN(C)S(=O)(=O)c2cccs2)cc1C	CYP2C19 inhib 78.6
CC1CCC(=C(C#N)c2nc(-c3cc4ccccc4oc3=O)cs2)CC1 (stereo unspecified)	CYP2C9 inhib 88
O=C(CN1CCN(S(=O)(=O)c2ccc(F)cc2)CC1)Nc1cccc(C(F)(F)F)c1	none
Cc1ccc(OCCCn2ccnc2)cc1C	CYP2C19 inhib 100, CYP2C9 inhib 96
CC(C)COP(=O)(c1ccc(N(C)C)cc1)C(O)c1ccccn1 (stereo unspecified)	CYP2C19 inhib 66.7
Cc1cc(C)cc(Nc2ncc3c(n2)CCCC3=O)c1	PostGolgi ctrl 33
CCOC(=O)C1=C(C)N2C(=C(C#N)[C@@H]1c1ccc(C(=O)OC)cc1)SC[C@@]2(O)C(C)(C)C	CYP2C19 inhib 97, CYP2C9 inhib 98
O=C1CC(c2ccccc2)CC(O)=C1C=NCCN1CCN(C(=O)Nc2ccccc2)CC1 (stereo unspecified)	none
O=C(CN1CCN(CC(=O)Nc2ccccc2C(F)(F)F)CC1)Nc1ccccc1F	CYP2C19 inhib 85
CC(c1ccccc1)C1C(C#N)=C(N)OC2=C1C(=O)CC(C)(C)C2 (stereo unspecified)	CYP2C19 inhib 90.1, CYP2C9 inhib 84.2
O=C1Nc2cc(S(=O)(=O)N3CCCC3)ccc2N2CCCC12 (stereo unspecified)	none
COc1cccc(N(C(=O)Cn2nnc(-c3ccc(C)cc3)n2)C(C(=O)NC(C)(C)C)c2c[nH]c3ccccc23)c1 (stereo unspecified)	CYP2C9 inhib 87.6
O=C(CCCSc1nc(-c2ccco2)cc(C(F)(F)F)n1)NCc1cccs1	CYP2C9 inhib 79.5
Cc1nnc(SCC(=O)N2CCC(C(=O)Nc3nccs3)CC2)n1Cc1ccccc1	none (no result: CYP2C9 activ, CYP2C19 inhib, CYP2C19 act, CYP2C9 inhib)
CSc1cc(-c2ccccc2)n(Cc2ccccc2Cl)c(=O)c1C#N	CYP2C9 inhib 60.6
Cc1ccc(Nc2nc(N)nc(CN3CCN(Cc4ccc5c(c4)OCO5)CC3)n2)cc1Cl	CYP2C19 inhib 59.8, CYP2C9 inhib 74.3
CSc1ccc(Cl)c(C(=O)Nc2ccc(OCC(N)=O)cc2)c1	none
COc1ccc(S(=O)(=O)N(C)c2ccc(C(=O)N3CCC(C(N)=O)CC3)cc2)cc1	CYP2C9 inhib 50
O=S(=O)(NCC1CCCO1)c1ccc(Cl)c(C(F)(F)F)c1 (stereo unspecified)	CYP2C9 activ 3.9, CYP2C19 inhib 66.4
Cc1noc(C)c1C(=O)Nc1ccc(F)cc1F	none
CCn1ccnc1C(O)c1ccc(N(C)C)cc1 (stereo unspecified)	CYP2C19 inhib 62
N#Cc1ccc(Oc2nc(Nc3ccc(F)cc3)nc(N3CCCC3)n2)cc1	none
COc1ccc(C2C(C(C)=O)=C(O)C(=O)N2CCc2ccccc2)c(OC)c1 (stereo unspecified)	none
N#Cc1ccccc1CSc1nc(O)cc(=O)[nH]1	none
O=C(N(c1ccccc1)c1ccccc1)n1ccnc1	none (no result: CYP2C9 activ, CYP2C19 inhib, CYP2C19 act, CYP2C9 inhib)
COCCCn1c(SCC(=O)OC2CCCCC2)nnc1-c1ccco1	CYP2C9 activ 2.2
O=C1CSC(c2ccc(F)cc2)N1c1nnc(C23CC4CC(CC(C4)C2)C3)s1 (stereo unspecified)	none
CCc1ccc2c(c1)C1(SC(NC(C)=O)=NN1C(C)=O)C(=O)N2C(C)C (stereo unspecified)	none
CC(=O)c1cccc(N(C(=O)c2cnccn2)C(C(=O)NCc2ccccc2)c2ccco2)c1 (stereo unspecified)	CYP2C19 inhib 53
N#Cc1c(NC(=O)COC(=O)c2ccc(F)cc2)sc2c1CCC2	PostGolgi ctrl 37
Cc1ccc(C)c(N(CC(=O)NC2CCCC2)C(=O)c2cc3cc4cccc(C)c4nc3s2)c1	CYP2C9 inhib 96
O=C(C1CCC1)N1CCC(c2nc3c(nnn3Cc3c(F)cccc3Cl)c(=O)[nH]2)CC1	CYP2C9 inhib 71.2
Cc1cc(C)c(S(=O)(=O)N2CCC(C(=O)NCc3ccc(Cl)cc3Cl)CC2)c(C)c1	CYP2C9 activ 2.9, PostGolgi ctrl 89, PostGolgi yeast 100
Cn1c(SCC(=O)NCc2cccs2)nnc1-c1ccncc1	none
COc1ccc(C)cc1N(CC(=O)Nc1cccc(N(C)S(C)(=O)=O)c1)S(C)(=O)=O	PostGolgi ctrl 37
N=c1c2c3c(sc2ncn1CCN1CCOCC1)CCCC3	none
Cc1nnc(SCCCN2C(=O)c3ccccc3C2=O)o1	CYP2C19 inhib 59.5
COC(=O)c1c(-c2ccncc2)csc1NC(=O)c1ccoc1C	CYP2C19 inhib 93.7, CYP2C9 inhib 74.3
CC12CCC(C(=O)NCc3cccnc3)(OC1=O)C2(C)C (stereo unspecified)	none
O=C(Cn1cnc2ccccc2c1=O)c1cccs1	none
O=C(O)c1ccccc1S(=O)(=O)Cc1ccccc1	none
O=S(=O)(CCc1nc2ccccc2s1)c1ccc2ccccc2c1	none

Compound activity deposited in PubChem BioAssay by several laboratories.
